Data on nine compounds can be found in PubChem BioAssay (Tox21).

Assay [1] concerns the target Estrogen receptor (Homo sapiens) (UniProt P03372). The experiment in a line: qHTS assay to identify small molecule antagonists of the estrogen receptor alpha (ER-alpha) signaling pathway using the BG1 cell line in the presence of 0.1 nM 17-beta-estradiol (AID 1259244). Also: nearly all actives have a fitted effect of over 50% in size. Also: potency is read from the fitted curve at half-maximal effect. Put shortly:
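Compounds were tested against 0.1 nM (final) 17beta-estradiol in VM7Luc4E2 cells, which express full-length ER-alpha and an ERE-luciferase reporter; luminescence was recorded following 22 h exposure.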
Background: Quantitative high-throughput screening tests each substance at several concentrations.

Assay [2] is described as follows: qHTS assay to identify small molecule HDAC inhibitors (AID 1259364). Also: potency is read from the fitted curve at half-maximal effect.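 Also: wild-type HCT-116 cells with endogenous class I/II HDAC activity; nearly all actives have a fitted effect of over 45% in size.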 Put shortly:
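Screening used wild-type human colon HCT-116 cells incubated overnight, dosed with compounds for 2 hours, and assayed with a homogeneous luminogenic HDAC I/II reagent for 30 minutes at room temperature.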

A short description of assay [3]: qHTS assay to identify small molecule HDAC inhibitors - cell viability counter screen (AID 1259365). Also: nearly all actives have a fitted effect of over 50% in size. Also: potency is read from the fitted curve at half-maximal effect. Put shortly: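 Measured quantity is CellTiter-Glo luminescence from wild-type HCT-116 cells after compound incubation of 2hr at 37C, 5% CO2; reagent developed 30min at room temperature.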
Assay [4] is described as follows: qHTS assay to identify small molecule agonists of the sonic hedgehog signaling (Shh) pathway - cell viability counter screen (AID 1259366). Also: nearly all actives have a fitted effect of over 50% in size. Also: potency is read from the fitted curve at half-maximal effect. In a few lines:
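In quantitative high-throughput format, 3T3 Gli1-Luc cells were exposed to compounds for 24hr and multiplexed for viability using CellTiter-Fluor, incubated 1hr at 37C before the fluorescence read.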

A short description of assay [5]: qHTS assay to identify small molecule agonists of the sonic hedgehog signaling (Shh) pathway (AID 1259368; calls by dose curve;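 also: NIH/3T3-derived 3T3Gli1-Luc cells carrying a stable Gli1-driven firefly luciferase reporter; series mostly up to about 92 µM; nearly all actives have a fitted effect of over 15% in size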). In a few lines:
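Hedgehog pathway agonism scored by increased firefly luciferase luminescence in 3T3Gli1-Luc cells treated 24 hr at 37 C; detection used a 30 min room-temperature reagent incubation.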

Assay [6] in a line: qHTS assay to identify small molecule agonists of the estrogen receptor beta (ER-beta) signaling pathway - cell viability counter screen (AID 1259380). Also: nearly all actives have a fitted effect of over 30% in size. Also: potency is read from the fitted curve at half-maximal effect. In a few lines:
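Measured: luminescence from CellTiter-Glo after 30 min at room temperature, added to wells already read for the LiveBLAzer FRET reporter (2 hr substrate); ER-beta-UAS-bla HEK293T cells had 16 hr compound treatment at 37C, 5% CO2.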

A short description of assay [7]: qHTS assay to identify small molecule antagonists of the estrogen receptor beta (ER-beta) signaling pathway - cell viability counter screen (AID 1259382). Also: nearly all actives have a fitted effect of over 55% in size. Also: potency is read from the fitted curve at half-maximal effect. In a few lines:
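Readout: luminescence, CellTiter-Glo, same wells as bla assay. System: ER-beta-UAS-bla GripTite HEK293T, 2% charcoal-stripped FBS. Exposure: compounds plus 1nM 17-beta-estradiol, 16 hr, 37C.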

Assay [8] deals with Estrogen receptor (Homo sapiens) (UniProt P03372). The experiment in a line: qHTS assay to identify small molecule agonists of the estrogen receptor alpha (ER-alpha) signaling pathway in the presence of an antagonist (AID 1259383; calls by dose curve; also: top concentration of the series differs between compounds; nearly all actives have a fitted effect of over 15% in size). Put shortly:
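Quantitative HTS confirmation: compounds titrated at 15 concentrations onto estrogen-deprived VM7Luc4E2 cells carrying a four-ERE luciferase construct, with ICI-182,780 present at 10.0nM final. Signal is luminescence after 22hr exposure.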

The nature of assay [9]: qHTS assay to identify small molecule agonists or antagonists of the thyroid stimulating hormone receptor (TSHR) signaling pathway - wild type cell line counter screen (AID 1259384; calls by dose curve). In a few lines:
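Wild-type HEK293 cells were plated 18 h at 37 C/5% CO2, pin-dosed with compound plus Ro20-1724 medium, held 30 min at room temperature, then given cAMP-d2 and anti-cAMP-cryptate; fluorescence was read after 1 h. Fifteen concentrations, triplicate.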

Assay [10] is described as follows: qHTS assay to identify small molecule agonists of the estrogen receptor alpha (ER-alpha) signaling pathway in the presence of an antagonist - cell viability counter screen (AID 1259386).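 Also: cells exposed to compounds for 22 h at 37 °C before the viability read; nearly all actives have a fitted effect of over 30% in size.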 Also: potency is read from the fitted curve at half-maximal effect. In a few lines:
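The test measures whether compounds kill ER-alpha reporter cells (VM7Luc4E2) under antagonist co-treatment (ICI-182,780, 10.0nM). Fluorescence from CellTiter-Fluor is read after a 22hr exposure.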

A short description of assay [11]: qHTS assay to identify small molecule antagonists of the sonic hedgehog signaling (Shh) pathway - cell viability counter screen (AID 1259367). Also: nearly all actives have a fitted effect of over 55% in size. Also: potency is read from the fitted curve at half-maximal effect. Put shortly:
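Cytotoxicity was assessed in parallel with Shh reporter activity by measuring live-cell protease fluorescence (CellTiter-Fluor) in NIH/3T3 cells stably carrying Gli1-Luc, treated with compound under conditioned medium stimulation for 23 hr plus 1 hr reagent incubation.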

The target in assay [12] is Estrogen receptor beta (Homo sapiens) (UniProt Q92731). The experiment in a line: qHTS assay to identify small molecule agonists of the estrogen receptor beta (ER-beta) signaling pathway (AID 1259377; active = well fitted activation curve with a large enough effect in the signal ratio in the repeat runs, not every such curve was filed as active; the % refers to the signal ratio). In a few lines:
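Reporter cells (HEK293T, ER-beta-UAS-bla) receive compounds or DMSO after a 6 hr pre-incubation. They then incubate 16 hr at 37C/5% CO2, and fluorescence from LiveBLAzer B/G substrate is measured after 2 hours at room temperature.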

For assay [13] the target is unchanged. The experiment in a line: qHTS assay to identify small molecule antagonists of the estrogen receptor beta (ER-beta) signaling pathway (AID 1259378; active = well fitted inhibition curve with a large enough effect in the signal ratio in the repeat runs, not every such curve was filed as active; the % refers to the signal ratio). In a few lines: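 ER-beta-UAS-bla HEK293T (GripTite) cells in 2% charcoal-stripped FBS medium were preincubated 6 hr at 37C, dosed with compound, then stimulated with 1 nM E2 (final) for 16 hr; beta-lactamase reporter read by B/G FRET fluorescence after 2 hr substrate loading.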

Assay [14] concerns the target Thyrotropin receptor (Homo sapiens) (UniProt P16473). The experiment in a line: qHTS assay to identify small molecule antagonists of the thyroid stimulating hormone receptor (TSHR) signaling pathway (AID 1259385; calls by dose curve; also: nearly all actives have a fitted effect of over 20% in size). In a few lines: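 TSHR-HEK293 cells were plated and held 18 h at 37C/5% CO2, then given compound plus Ro20-1724 and stimulated with TSH at 1.5 ng/mL final. After 30 min at room temperature, cAMP was detected with cAMP-d2/anti-cAMP-cryptate (1 h) by fluorescence.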

In assay [15] the target is Progesterone receptor (Homo sapiens) (UniProt P06401). The experiment in a line: qHTS assay to identify small molecule agonists of the progesterone receptor (PR) signaling pathway (AID 1346784; calls by dose curve; also: nearly all actives have a fitted effect of over 30% in size). Put shortly: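 Reporter assay, GripTite PR-UAS-bla HEK 293T cells: 16 hr exposure to DMSO-dissolved compounds at 37C, 5% CO2, in steroid-depleted (2% charcoal-stripped FBS) medium; beta-lactamase measured by FRET fluorescence.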

Assay [16] can be described thus: qHTS assay to identify small molecule antagonists of the sonic hedgehog signaling (Shh) pathway (AID 1259369; calls by dose curve; also: nearly all actives have a fitted effect of over 45% in size; also: potency is read from the fitted curve at half-maximal effect). Put shortly:
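NIH/3T3 stable Gli1-Luc clone, 2,000 cells/well, 4hr settle; cpd + conditioned medium 24hr; Luc reagent 30min RT; luminescence.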

A short description of assay [17]: qHTS assay to identify small molecule agonists of the androgen receptor (AR) signaling pathway in the presence of an antagonist - cell viability counter screen (AID 1259379). Also: nearly all actives have a fitted effect of over 25% in size. Also: potency is read from the fitted curve at half-maximal effect. In a few lines:
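MDA-kb2 viability measured by CellTiter-Fluor fluorescence in the same wells as the luciferase signal; nilutamide 3.0uM final; 15-point compound titration; 16 hr at 37C.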

Several values for one entry are separate records, joined by “and”; a condition that tells them apart may be missing. Identical values can stand only once. Inconclusive results are not listed. Activity calls are given as the source filed them. Unless noted, calls follow the shape of the dose curve; as a rule, active = well fitted curve in the direction sought with a large enough effect in the repeat runs; inconclusive = weak or mixed curves; inactive = no such curve, though single readings can be large; an effect the other way counts as inactive or inconclusive.

Sequence of Estrogen receptor beta (Homo sapiens) (Q92731 whole entry, looked up): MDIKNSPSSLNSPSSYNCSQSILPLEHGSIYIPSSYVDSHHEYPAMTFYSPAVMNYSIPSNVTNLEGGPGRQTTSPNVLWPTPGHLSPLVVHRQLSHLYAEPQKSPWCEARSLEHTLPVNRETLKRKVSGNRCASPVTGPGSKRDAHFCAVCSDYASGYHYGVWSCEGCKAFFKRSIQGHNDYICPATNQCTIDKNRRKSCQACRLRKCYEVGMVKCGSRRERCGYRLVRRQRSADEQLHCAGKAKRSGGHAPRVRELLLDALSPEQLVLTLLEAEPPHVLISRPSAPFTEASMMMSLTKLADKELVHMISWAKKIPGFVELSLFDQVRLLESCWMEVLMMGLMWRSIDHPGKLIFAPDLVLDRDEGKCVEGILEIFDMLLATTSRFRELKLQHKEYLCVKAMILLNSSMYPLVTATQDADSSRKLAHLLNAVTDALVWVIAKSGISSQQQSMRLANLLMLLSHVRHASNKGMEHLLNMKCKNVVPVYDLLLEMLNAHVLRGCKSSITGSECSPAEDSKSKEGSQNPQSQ
Sequence of Thyrotropin receptor (Homo sapiens) (P16473 whole entry, looked up): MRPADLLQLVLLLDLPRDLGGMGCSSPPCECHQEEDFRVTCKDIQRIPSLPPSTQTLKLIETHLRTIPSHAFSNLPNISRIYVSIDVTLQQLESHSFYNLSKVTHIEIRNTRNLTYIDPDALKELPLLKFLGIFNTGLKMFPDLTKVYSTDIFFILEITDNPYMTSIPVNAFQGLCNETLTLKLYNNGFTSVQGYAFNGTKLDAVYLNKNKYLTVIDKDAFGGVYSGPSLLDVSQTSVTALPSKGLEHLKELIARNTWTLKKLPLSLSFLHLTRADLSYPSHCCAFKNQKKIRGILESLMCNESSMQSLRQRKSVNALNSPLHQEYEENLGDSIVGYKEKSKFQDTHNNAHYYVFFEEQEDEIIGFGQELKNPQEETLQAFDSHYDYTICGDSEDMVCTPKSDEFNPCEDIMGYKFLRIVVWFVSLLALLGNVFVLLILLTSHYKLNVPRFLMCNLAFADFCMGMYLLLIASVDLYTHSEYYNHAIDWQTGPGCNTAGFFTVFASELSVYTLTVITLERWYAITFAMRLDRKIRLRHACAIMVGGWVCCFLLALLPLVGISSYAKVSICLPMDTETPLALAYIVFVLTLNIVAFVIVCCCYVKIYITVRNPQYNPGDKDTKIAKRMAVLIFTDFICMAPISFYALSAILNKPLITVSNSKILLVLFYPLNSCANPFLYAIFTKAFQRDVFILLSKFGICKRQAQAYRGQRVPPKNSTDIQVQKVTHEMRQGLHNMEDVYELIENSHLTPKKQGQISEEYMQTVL
Sequence of Progesterone receptor (Homo sapiens) (P06401 whole entry, looked up): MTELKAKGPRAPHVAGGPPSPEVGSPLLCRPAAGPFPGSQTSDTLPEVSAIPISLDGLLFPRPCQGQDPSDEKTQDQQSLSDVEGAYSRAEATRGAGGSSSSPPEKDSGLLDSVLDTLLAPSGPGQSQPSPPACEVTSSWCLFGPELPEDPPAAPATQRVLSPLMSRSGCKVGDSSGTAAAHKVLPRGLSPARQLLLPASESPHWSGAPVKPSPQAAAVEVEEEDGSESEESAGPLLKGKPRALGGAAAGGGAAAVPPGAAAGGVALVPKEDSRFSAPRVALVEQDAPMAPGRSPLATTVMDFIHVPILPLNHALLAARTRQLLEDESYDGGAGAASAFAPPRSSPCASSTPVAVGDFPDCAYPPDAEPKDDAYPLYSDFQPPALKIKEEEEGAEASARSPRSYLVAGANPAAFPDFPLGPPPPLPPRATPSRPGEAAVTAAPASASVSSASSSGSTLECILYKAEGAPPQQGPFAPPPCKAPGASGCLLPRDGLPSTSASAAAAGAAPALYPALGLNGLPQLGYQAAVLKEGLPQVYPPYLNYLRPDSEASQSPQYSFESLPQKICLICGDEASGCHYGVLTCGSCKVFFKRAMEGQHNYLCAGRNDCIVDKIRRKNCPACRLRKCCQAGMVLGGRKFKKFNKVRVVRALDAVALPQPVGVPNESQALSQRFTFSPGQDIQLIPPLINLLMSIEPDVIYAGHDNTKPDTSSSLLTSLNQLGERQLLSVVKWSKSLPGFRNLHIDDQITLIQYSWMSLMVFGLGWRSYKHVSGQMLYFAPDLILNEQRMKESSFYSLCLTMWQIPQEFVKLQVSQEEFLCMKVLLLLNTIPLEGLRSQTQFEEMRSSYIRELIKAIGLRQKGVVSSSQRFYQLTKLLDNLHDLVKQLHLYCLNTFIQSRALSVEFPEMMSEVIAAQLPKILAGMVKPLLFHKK
Sequence of Estrogen receptor (Homo sapiens) (P03372 whole entry, looked up): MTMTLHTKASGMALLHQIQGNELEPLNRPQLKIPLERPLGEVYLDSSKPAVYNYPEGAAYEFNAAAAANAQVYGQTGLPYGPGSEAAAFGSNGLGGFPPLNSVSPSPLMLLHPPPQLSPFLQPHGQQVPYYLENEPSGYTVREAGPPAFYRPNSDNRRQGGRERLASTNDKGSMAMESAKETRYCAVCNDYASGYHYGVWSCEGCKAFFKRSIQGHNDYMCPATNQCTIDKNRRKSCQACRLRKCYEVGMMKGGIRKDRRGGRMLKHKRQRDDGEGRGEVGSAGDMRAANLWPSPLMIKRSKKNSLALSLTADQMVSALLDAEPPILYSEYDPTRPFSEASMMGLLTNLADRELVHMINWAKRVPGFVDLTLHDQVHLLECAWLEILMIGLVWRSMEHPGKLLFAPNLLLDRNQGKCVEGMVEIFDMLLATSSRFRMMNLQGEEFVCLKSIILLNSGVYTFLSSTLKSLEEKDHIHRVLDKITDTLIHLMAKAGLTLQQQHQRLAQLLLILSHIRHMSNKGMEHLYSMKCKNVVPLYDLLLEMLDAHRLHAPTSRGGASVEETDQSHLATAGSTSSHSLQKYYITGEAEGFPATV

In the case of `O=C(O)c1cc(O)c2c(c1)C(=O)c1cccc(O)c1C2=O`, the Potency result in assay [1], in assay [3], in [4], in assay [5], in [6] and in assay [7] was “inactive” in each case. In addition, the Potency entry in assay [8] was “inactive”. In assay [2], the Potency was 14.1 µM (active). In addition, the call in assay [9] was inactive.
With `O=CC=C(c1ccccc1)c1ccccc1`, the Potency is 69.1 µM (active) in assay [1], 27.5 µM (active) in assay [6] and 27.5 µM (active) in assay [7]. Moreover, the Potency entry in assay [2], in [3], in assay [5], in assay [8] and in [10] was “inactive” each time. The compound was classed as inactive in [9].
For `Cc1cccc(S(=O)(=O)O)c1C`, the Potency entry in [1], in assay [2], in assay [3], in assay [4], in assay [11] and in assay [12] was “inactive” throughout. Besides, the Potency entry in assay [13], in assay [6], in [7], in [8], in assay [14] and in [10] was “inactive” throughout. For the same compound, in assay [15], the Potency result was “inactive”. Also, the call in assay [9] was inactive.
Regarding `CCC(C)(C)C1CCCCC1OC(C)=O` (stereo not drawn), the Potency entry in assay [1], in assay [2], in assay [3], in [11], in assay [5] and in [16] was “inactive” each time. Besides, the Potency result in assay [17], in assay [6], in [7], in assay [10] and in assay [15] was “inactive” in each case. Further, the result in assay [9] was inactive.
Turning to `Cc1cc2c(cc1C(F)(F)F)N(C(=O)Nc1ccc(Oc3cccnc3C)nc1)CC2`, the Potency was 31.1 µM (active) in [1] and 55.3 µM (active) in [17]. Moreover, the Potency result in [2], in assay [3], in assay [11], in assay [5], in assay [7] and in [10] was “inactive” in each case. The Potency entry in [15] is “inactive”.
For the compound `CCc1cc(Cc2cc(CC)c(N)c(CC)c2)cc(CC)c1N`, the Potency was 54.5 µM (active) in assay [1], 30.6 µM (active) in [16], 27.3 µM (active) in assay [6] and 48.6 µM (active) in assay [7]. For the same compound, the Potency result in assay [3], in assay [4], in assay [11], in assay [12], in assay [8] and in assay [14] was “inactive” in each case. Also, the call in assay [9] was inactive.
Turning to `CCCCCCCC[P+](CCCCCCCC)(CCCCCCCC)CCCCCCCC`, the Potency in assay [1] was 0.43 µM (active); in [3], 34.2 µM (active); in assay [4], 12.1 µM (active); in [11], 17.1 µM (active); in assay [16] it was 0.483 µM (active); in [17] it was 2.42 µM (active). In addition, the Potency was 8.58 µM (active) in assay [6], 10.8 µM (active) in assay [7] and 2.71 µM (active) in assay [10]. Moreover, the Potency result in assay [5] and in [8] was “inactive” in each case. For the same compound, the compound was classed as inactive in assay [9].
Regarding `Fc1ccc(C(c2ccc(F)cc2)N2CCN(C/C=C/c3ccccc3)CC2)cc1`, the Potency entry in [1], in assay [2], in assay [3], in assay [4], in assay [11] and in assay [5] was “inactive” in each case. The Potency result in assay [16], in assay [12], in assay [8], in [14] and in assay [10] was “inactive” in each case. Besides, the compound was called inactive in assay [9].
For `C[C@H](CCC(=O)O)[C@H]1CC[C@H]2[C@@H]3CC[C@@H]4C[C@H](O)CC[C@]4(C)[C@H]3CC[C@]12C`, the Potency entry in assay [1], in assay [2], in [3], in assay [11], in assay [5] and in [17] was “inactive” in each case. In addition, the Potency result in assay [8] and in [10] was “inactive” each time. The Potency in assay [6] is 48.4 µM (active) and 48.6 µM (active); in [7] it was 19.3 µM (active).
